SENP8 block-1: SENP8 protease inhibitors, primary screen, biochemical, luminescence | Sentrin-specific protease 8 (Homo sapiens), Q96LD8 | purified SENP8, Z-RLRGG-aminoluciferin cleavage | inhibition, % at 10 µM | 330,000 compounds, 1.2% hits | AID 2540, 2010; in the data active = inhibition above about 50%
Target sequence (Q96LD8 whole entry, looked up): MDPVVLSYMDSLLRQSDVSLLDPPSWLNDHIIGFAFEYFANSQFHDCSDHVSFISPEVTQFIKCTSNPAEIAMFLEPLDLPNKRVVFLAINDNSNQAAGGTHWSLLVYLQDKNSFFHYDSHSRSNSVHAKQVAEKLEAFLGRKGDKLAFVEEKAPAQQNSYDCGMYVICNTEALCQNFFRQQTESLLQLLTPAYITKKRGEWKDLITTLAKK
SENP8 block-2: human SENP8 protease inhibitors, primary screen, biochemical, fluorescence, Nedd8 protein substrate, uHTS; Sentrin-specific protease 8 (Homo sapiens), Q96LD8; 360,000 compounds, 0.64% hits; inhibition, % at 20 µM; recombinant SENP8; AID 602440, 2012; in the data active = inhibition mostly above about 40%, no sharp cut-off; inactive = mostly below about 27%
Platelet DG rel: inhibitors of platelet dense granule secretion, primary screen, cell-based, MLPCN, human platelets; human platelet-rich plasma, SFLLRN dense granule ATP release, luminescence; inhibition, %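 (compounds screened at 7.5 µM in platelet-rich plasma)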; 300,000 compounds, 0.22% hits; AID 1663, 2009;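 active = mean replicate score, as percent of positive control, at or above 50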
SENP6 block: SENP6 protease inhibitors, primary screen, biochemical, luminescence, uHTS; Sentrin-specific protease 6 (Homo sapiens), Q9GZR1; Recombinant SENP6 catalytic domain, aminoluciferin luminescence; inhibition, % at 10 µM; 330,000 compounds, 1.8% hits;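 active = inhibition above about 50% at the single tested dose, limit read from the data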;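 also: plate controls were DMSO wells with enzyme for no effect and DMSO wells lacking enzyme for full effect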
SENP7 inh: SENP7 protease inhibitors, primary screen, biochemical, luminescence, uHTS; recombinant SENP7, Z-RLRGG-aminoluciferin luminescence, 40 min; 330,000 compounds, 1.5% hits; inhibition, % at 5 µM; Sentrin-specific protease 7 (Homo sapiens), Q9BQF6;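 active = inhibition above about 50% at the single test dose, limit read from the data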;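 also: plate controls were DMSO with enzyme for no effect and no enzyme buffer wells for full effect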
Target sequence (Q9BQF6 706-1050 limits assumed): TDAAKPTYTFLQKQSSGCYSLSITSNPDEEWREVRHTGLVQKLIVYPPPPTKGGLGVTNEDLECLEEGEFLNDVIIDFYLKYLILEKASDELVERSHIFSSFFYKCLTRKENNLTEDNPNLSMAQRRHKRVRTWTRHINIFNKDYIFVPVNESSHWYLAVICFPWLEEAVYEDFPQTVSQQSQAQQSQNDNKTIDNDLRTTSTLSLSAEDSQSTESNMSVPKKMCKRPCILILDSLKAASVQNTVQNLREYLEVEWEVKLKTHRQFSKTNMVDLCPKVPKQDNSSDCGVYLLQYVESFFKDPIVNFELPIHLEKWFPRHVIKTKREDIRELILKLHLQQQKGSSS
SENP8 conf: SENP8 protease inhibitors, retest, confirmation, biochemical, luminescence, single concentration; shares compounds with SENP7 inh; Recombinant SENP8, Z-RLRGG-aminoluciferin luminescence, 60 min; inhibition, % at 12.5 µM; 6,200 compounds, 40% hits;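 active = mean inhibition across replicates above about 50%, limit read from the data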
SENP6 confirm: SENP6 protease inhibitors, confirmation, biochemical, luminescence, single concentration; AID 488915, 2010; shares compounds with SENP7 inh; inhibition, % at 12.5 µM; 6,200 compounds, 58% hits; recombinant SENP6, Z-RLRGG-aminoluciferin luminescence
SENP7 conf: SENP7 protease inhibitors, retest, confirmation, biochemical, luminescence, single concentration; inhibition, % at 12.5 µM; recombinant SENP7, Z-RLRGG-aminoluciferin luminescence, 40 min; AID 488917, 2010; 6,200 compounds, 69% hits; shares compounds with SENP7 inh
Casp3 select: caspase-3 protease inhibitors, confirmation, selectivity assay for SENP inhibitor project, biochemical, single concentration | inhibition, % at 12.5 µM | shares compounds with SENP7 inh | 6,200 compounds, 60% hits | AID 488918, 2010 | purified caspase-3, Z-DEVD-aminoluciferin luminescence, 60 min;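 active = mean inhibition above about 50%, limit read from the data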;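 also: plate controls were enzyme with DMSO for no effect and wells without caspase-3 for full effect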
Luc interf: counter-screen for SENP inhibitors: luminescence interference; Pre-incubated SENP8/Z-RLRGG-aminoluciferin, luciferase luminescence interference; shares compounds with SENP7 inh; 6,200 compounds, 39% hits; inhibition, % at 12.5 µM; AID 488919;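 active = mean inhibition above about 50% when retested at one dose, limit read from the data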;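 also: plate controls were DMSO wells with completed reaction for no effect and substrate without enzyme for full effect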
The depositor's hits bear a star; i = inactive; ? = inconclusive; nt = no result given. This is a sample that favours compounds with a hit; in the whole collection about 2.4% have one here.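 The calls were made as follows, unless noted: active = mean inhibition above about 50% in the one-dose retest (limit read from the data); inactive = the rest.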

SMILES | SENP8 block-1 | SENP8 block-2 | Platelet DG rel | SENP6 block | SENP7 inh | SENP8 conf | SENP6 confirm | SENP7 conf | Casp3 select | Luc interf
c1ccc2sc(Nc3nc4cc5c(cc4s3)OCO5)nc2c1 | -11 | -328 | -6 | 25 | 64* | 5 | 12 | 36 | 22 | 10
CC(=O)c1sc(NC(=O)c2ccc(Cl)cc2)nc1C | 37 | -27 | 13 | 0 | 72* | 17 | 18 | 7 | 25 | 9
Cc1ccc(OCc2nc(-c3ccccn3)no2)c(Br)c1 | 90* | 33 | 8 | 82* | 96* | 1 | 96* | 102* | 91* | 93*
CC(=O)c1coc2c1cc(O)c1ccccc12 | -8 | 16 | -5 | 3 | 11 | nt | nt | nt | nt | nt
Cc1ccc(C)c(-n2ccnc2SCC(=O)Nc2cccc(S(=O)(=O)NC3=NCCC3)c2)c1 | 1 | 5 | nt | 10 | 7 | nt | nt | nt | nt | nt
CCCN(CC(=O)NC(=O)NCc1ccccc1)CC(=O)Nc1ccc(F)c(F)c1F | nt | 13 | nt | nt | nt | nt | nt | nt | nt | nt
COc1cccc(C(=O)COc2ccc(NC(=O)c3cccs3)cc2)c1 | -18 | 11 | -28 | -8 | -16 | nt | nt | nt | nt | nt
O=[N+]([O-])c1ccc(CSc2nc3ccccc3o2)cc1 | 16 | 21 | 0 | 52* | 24 | 53* | 54* | 66* | 36 | 32
CC(=O)OC1CC2(C)/C(=N\O)CCC2C2CCc3cc(O)ccc3C12 (stereo not given) | -2 | 31 | 3 | 3 | 5 | nt | nt | nt | nt | nt
CC(/C=C1\SC(=S)N(NS(=O)(=O)c2ccccc2)C1=O)=C\c1ccccc1 | 80* | 33 | 4 | 96* | 3 | 92* | 92* | 37 | 44 | 16
Brc1ccc(-c2cnc(-c3cccs3)o2)cc1 | 41 | -370 | 2 | 69* | 62* | 56* | 67* | 86* | 36 | 47
Cc1cnc(N=Nc2ccccc2)[nH]1 | nt | 16 | nt | nt | nt | nt | nt | nt | nt | nt
Cc1nnc(NC(=O)Nc2cccc(Cl)c2)s1 | 26 | 9 | 10 | 57* | 47 | 31 | 52* | 62* | 56* | 15
Cc1ccc(OC/C(O)=C(\C#N)c2nc3ccccc3s2)cc1 | 76* | 2 | -10 | 70* | 19 | 78* | 80* | 76* | 75* | 43
NC1=C(Br)C(=O)c2ccccc2C1=O | 54* | 104* | 1 | 76* | 49 | 36 | 63* | 27 | 78* | 2
CN(C)/C=N/C(=S)Nc1cc(Cl)cc(Cl)c1 | -2 | 5 | -11 | 5 | 6 | nt | nt | nt | nt | nt
CCOC(=O)c1ccc(COC(=O)c2ccc(-c3nnc(-c4ccccc4)o3)cc2)o1 | 25 | -161 | ? | 53* | 3 | 24 | 20 | 22 | 59* | 51*
N/C(=N\OC(=O)c1cccs1)c1ccc(Cl)cc1 | 51* | 18 | -8 | 61* | 68* | 5 | 6 | 11 | 7 | 11
Cc1c(C(=O)Nc2cccc([N+](=O)[O-])c2)cnn1-c1ccccc1 | 34 | 12 | -5 | 67* | 56* | 51* | 48 | 81* | 49 | 58*
Cc1ccccc1CC(=O)N1CCN(S(=O)(=O)c2ccc(Cl)s2)CC1 | -12 | 8 | nt | -5 | -12 | nt | nt | nt | nt | nt
Nc1nc(Br)c2c(F)cccc2c1-c1ccccc1 | -14 | -81 | 9 | 12 | -5 | nt | nt | nt | nt | nt
O=C(NC(=S)N(CCO)Cc1ccccc1)c1ccc(F)cc1Cl | 6 | 9 | 2 | 7 | 5 | nt | nt | nt | nt | nt
COC(=O)c1ccc(-c2nc(-c3ccc(Br)o3)no2)cc1 | -5 | 10 | 6 | 0 | 52* | -13 | -7 | 18 | 16 | 2
Cc1ccc(NC(=O)c2cc(F)c(F)cc2Cl)nc1 | -8 | 4 | 4 | -14 | 4 | nt | nt | nt | nt | nt
N/C(=N\OCc1ccc([N+](=O)[O-])cc1)c1ccccn1 | 90* | nt | 63* | 95* | 96* | 94* | 94* | 100* | 95* | 71*
SMILES | SENP8 block-1 | SENP8 block-2 | Platelet DG rel | SENP6 block | SENP7 inh | SENP8 conf | SENP6 confirm | SENP7 conf | Casp3 select | Luc interf
CC1=CC2C(C3C=CC2(C)C(=O)C3(C)O)C(C)(O)C1=O (stereo not given) | nt | 8 | nt | nt | nt | nt | nt | nt | nt | nt
COc1ccc(-c2cc(C(=O)NCc3cccc(Cl)c3)[nH]n2)c(C)c1 | nt | 11 | nt | nt | nt | nt | nt | nt | nt | nt
CCOc1cc2c(C#N)c(N(CC)CC)nc(N)c2c(N)n1 | 5 | i | -4 | 72* | 45 | -2 | 1 | 3 | 10 | 6
O=C(Nc1nc2c(F)cc(F)cc2s1)c1ccc([N+](=O)[O-])o1 | 69* | 6 | 3 | 73* | 32 | -24 | -13 | -3 | -5 | -3
O=C(Cc1ccc(NC(=O)C2CCN(C(=O)C3CCC3)CC2)cc1)Nc1ccc(C(=O)N2CCOCC2)cc1 | nt | 5 | nt | nt | nt | nt | nt | nt | nt | nt
N/C(=N\OC(=O)CCC1CCCC1)c1ccccc1 | 41 | 5 | 10 | 69* | 17 | 72* | 71* | 89* | 83* | 53*
Cc1ccc(OCCNC(=O)c2ccccc2SCC(=O)N2CCCC2)cc1 | -2 | 6 | -5 | 4 | -2 | nt | nt | nt | nt | nt
COc1ccccc1-c1cc(C(=O)N2CCCC2)no1 | 1 | 1 | 2 | 26 | 15 | nt | nt | nt | nt | nt
CCN(CC)S(=O)(=O)c1ccc(N=Nc2c(C)[nH]n(C(N)=S)c2=O)cc1 | 17 | 36 | 16 | 54* | 18 | 41 | 37 | 72* | 56* | 18
C/C(CC(=O)Nc1ccccn1)=N\NC(=O)C(=O)Nc1cccc(C)c1 | -5 | 7 | 1 | 8 | 0 | nt | nt | nt | nt | nt
Cc1cccc(C)c1NC(=O)CN1CCc2ccccc2C1 | nt | 18 | -6 | nt | nt | nt | nt | nt | nt | nt
O=C(Nc1c[nH]c(=O)[nH]c1=O)c1cccc(F)c1 | 62* | 15 | 2 | -8 | -4 | 11 | 3 | -10 | 3 | -8

High-throughput results (PubChem)
